Test results published in PubChem BioAssay (NCATS).
Records with an inconclusive call do not appear. Activity calls are given as the source filed them. The call rests on the fitted dose curve; in most records, active means well fitted cell-killing curve with a large enough effect; inconclusive means small, poorly fitted or top-dose-only effect, or effect the other way; inactive means no such curve, though single readings can be large or run the other way.

Assay: Quantitative High-Throughput drug screen in 47 multiple myeloma cell lines against the NCATS MIPE library collection: KMS12PE_JCRB cell viability assay (AID 1918972); further: nearly all actives have a fitted effect of over 30% in size
Conditions: KMS12PE myeloma viability, CellTiter-Glo ATP, 48 h; series mostly up to 45.8 µM
In short: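 Myeloma cells (500 per well) were exposed to MIPE 4.0 compounds by pin transfer and incubated 48 hours at 37C, 5% CO2. Viability was read as ATP by CellTiter-Glo luminescence, normalised to DMSO (100%) and media-only (0%) wells.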
Potency means the concentration at half of the fitted maximal effect.

| Structure (SMILES) | Potency |
| --- | --- |
| NC1(C(=O)N[C@@H](CCO)c2ccc(Cl)cc2)CCN(c2ncnc3[nH]ccc23)CC1 | 418 nM (active) |
| N#CC(c1ccc(Cl)cc1)c1c(Cl)cc(-n2ncc(=O)[nH]c2=O)cc1Cl (stereo not drawn) | 13200 nM (active) |
| Cc1cn([C@@H]2C[C@@H](O)[C@H](CO)O2)c(=O)[nH]c1=O | inactive |
| Cc1ccc(NC(=O)Nc2cc(C(F)(F)F)ccc2F)cc1Nc1ccc2c(c1)NC(=O)C2=Cc1ccc[nH]1 | 2350 nM (active) |
| CC(C)(C)c1nc(-c2cccc(NS(=O)(=O)c3c(F)cccc3F)c2F)c(-c2ccnc(N)n2)s1 | 1870 nM (active) |
| O=S(=O)(NCCNCC=Cc1ccc(Br)cc1)c1cccc2cnccc12 | 16600 nM (active) |
| COC(=O)Nc1ccc(-c2nc(N3CCOCC3)c3cnn(C4CCN(C(=O)OC)CC4)c3n2)cc1 | 1660 nM (active) |
| CC[C@H](C=C[C@@H](C)[C@H]1CC[C@H]2[C@@H]3CC=C4C[C@@H](O)CC[C@]4(C)[C@@H]3CC[C@]12C)C(C)C | inactive |
| C[C@@H]1C[C@H]2[C@@H]3CCC4=CC(=O)C=C[C@]4(C)[C@@]3(F)[C@@H](O)C[C@]2(C)[C@@]1(O)C(=O)CO | inactive |
| O=C1CCCC(=O)C1C(=O)c1ccc(C(F)(F)F)cc1[N+](=O)[O-] | inactive |
| C=C1[C@H](n2cnc3c(=O)[nH]c(N)nc32)C[C@H](O)[C@H]1CO | 296 nM (active) |
| CNC(=O)c1ccc2c(C(=Nc3cccc(CN(C)C)c3)c3ccccc3)c(O)[nH]c2c1 | 18700 nM (active) |
| CCn1c(-c2nonc2N)nc2cncc(CNC3CCNCC3)c21 | 1050 nM (active) |
| Cc1[nH]c(C=C2C(=O)Nc3ccc(S(=O)(=O)N(C)c4cccc(Cl)c4)cc32)c(C)c1C(=O)N1CCN(C)CC1 | 7430 nM (active) |

Assay: Quantitative High-Throughput drug screen in 47 multiple myeloma cell lines against the NCATS MIPE library collection: KMS20_JCRB cell viability assay (AID 1918973); further: nearly all actives have a fitted effect of over 45% in size
Conditions: CellTiter-Glo ATP, 48 h; series mostly up to 45.8 µM
In short: (§1)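 Primary qHTS used for cherry-picking: cells at 500/well, library compounds for 48 h (37C, 5% CO2), luminescent ATP assay.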

| Structure (SMILES) | Potency |
| --- | --- |
| CCOC(=O)N1CCN([N+]([O-])=NOc2cc(ON=[N+]([O-])N3CCN(C(=O)OCC)CC3)c([N+](=O)[O-])cc2[N+](=O)[O-])CC1 | 2640 nM (active) |
| O=C(CC12CC3CC(CC(C3)C1)C2)Nc1cccc2nc(NCCNCCO)ccc12 | 6620 nM (active) |
| CN[C@@H]1CN(c2ccc3c(=O)c(C(=O)O)cn(-c4nccs4)c3n2)C[C@@H]1OC | 6450 nM (active) |
| CCC(C)SSc1ncc[nH]1 (stereo not drawn) | 5260 nM (active) |
| C[C@@H]1O[C@@H](O[C@H]2CC[C@@]3(C)[C@H](CC[C@@H]4[C@H]3C[C@@H](O)[C@]3(C)[C@@H](C5=CC(=O)OC5)CC[C@]43O)C2)C[C@H](O)[C@@H]1O[C@H]1C[C@H](O)[C@H](O[C@H]2C[C@H](O)[C@@H](O)[C@@H](C)O2)[C@H](C)O1 (stereo in doubt) | 270 nM (active) |
| CC[C@H](C)C(=O)O[C@H]1C[C@H](O)C=C2C=C[C@H](C)[C@H](CC[C@@H](O)C[C@@H](O)CC(=O)O)[C@H]21 | inactive |
| CC[C@H](NC(=O)[C@H](C)NC)C(=O)N1C[C@@H](O)C[C@H]1Cc1c(-c2[nH]c3cc(F)ccc3c2C[C@H]2C[C@H](O)CN2C(=O)[C@H](CC)NC(=O)[C@H](C)NC)[nH]c2cc(F)ccc12 | 4690 nM (active) |
| NC1(C(=O)N[C@@H](CCO)c2ccc(Cl)cc2)CCN(c2ncnc3[nH]ccc23)CC1 | 1180 nM (active) |
| N#CC(c1ccc(Cl)cc1)c1c(Cl)cc(-n2ncc(=O)[nH]c2=O)cc1Cl (stereo not drawn) | 3720 nM (active) |
| Cc1ccc(NC(=O)Nc2cc(C(F)(F)F)ccc2F)cc1Nc1ccc2c(c1)NC(=O)C2=Cc1ccc[nH]1 | 5900 nM (active) |
| O=S(=O)(NCCNCC=Cc1ccc(Br)cc1)c1cccc2cnccc12 | 11800 nM (active) |
| COC(=O)Nc1ccc(-c2nc(N3CCOCC3)c3cnn(C4CCN(C(=O)OC)CC4)c3n2)cc1 | 14.8 nM (active) |
| CC[C@H](C=C[C@@H](C)[C@H]1CC[C@H]2[C@@H]3CC=C4C[C@@H](O)CC[C@]4(C)[C@@H]3CC[C@]12C)C(C)C | inactive |
| C[C@@H]1C[C@H]2[C@@H]3CCC4=CC(=O)C=C[C@]4(C)[C@@]3(F)[C@@H](O)C[C@]2(C)[C@@]1(O)C(=O)CO | 418 nM (active) |
| Cc1nc(NC(=O)N2CCC[C@@H]2C(N)=O)sc1-c1csc(C(C)(C)C)n1 | 2640 nM (active) |
| CNC(=O)c1cc(COc2nnc(Nc3ccc(Cl)cc3)c3ccoc23)ccn1 | inactive |
| Cc1[nH]c(C=C2C(=O)Nc3ccc(S(=O)(=O)N(C)c4cccc(Cl)c4)cc32)c(C)c1C(=O)N1CCN(C)CC1 | 5260 nM (active) |

Assay: Quantitative High-Throughput drug screen in 47 multiple myeloma cell lines against the NCATS MIPE library collection: KMS21BM_JCRB cell viability assay (AID 1918974)
Conditions: ATP luminescence, 48 h; viability: at 45.8 µM (top of the series)
In short: as §1

| Structure (SMILES) | Potency | viability |
| --- | --- | --- |
| CN(C)CC[C@H](CSc1ccccc1)Nc1ccc(S(=O)(=O)NC(=O)c2ccc(N3CCN(Cc4ccccc4-c4ccc(Cl)cc4)CC3)cc2)cc1[N+](=O)[O-] | 83.3 nM (active) |  |
| CCC(C)SSc1ncc[nH]1 (stereo not drawn) | 8330 nM (active) |  |
| C[C@@H]1O[C@@H](O[C@H]2CC[C@@]3(C)[C@H](CC[C@@H]4[C@H]3C[C@@H](O)[C@]3(C)[C@@H](C5=CC(=O)OC5)CC[C@]43O)C2)C[C@H](O)[C@@H]1O[C@H]1C[C@H](O)[C@H](O[C@H]2C[C@H](O)[C@@H](O)[C@@H](C)O2)[C@H](C)O1 (stereo in doubt) | 215 nM (active) |  |
| CC[C@H](C)C(=O)O[C@H]1C[C@H](O)C=C2C=C[C@H](C)[C@H](CC[C@@H](O)C[C@@H](O)CC(=O)O)[C@H]21 | inactive |  |
| CC[C@H](NC(=O)[C@H](C)NC)C(=O)N1C[C@@H](O)C[C@H]1Cc1c(-c2[nH]c3cc(F)ccc3c2C[C@H]2C[C@H](O)CN2C(=O)[C@H](CC)NC(=O)[C@H](C)NC)[nH]c2cc(F)ccc12 | 526 nM (active) |  |
| N#CC(c1ccc(Cl)cc1)c1c(Cl)cc(-n2ncc(=O)[nH]c2=O)cc1Cl (stereo not drawn) | 235 nM (active) |  |
| CC(C)(C)c1nc(-c2cccc(NS(=O)(=O)c3c(F)cccc3F)c2F)c(-c2ccnc(N)n2)s1 | 2350 nM (active) |  |
| CN[C@@H](C)[C@H]1[C@H](O)C[C@@]2(C)[C@@H]3CC[C@H]4C(C)(C)[C@@H](NC)CC[C@@]45C[C@@]35CC[C@]12C |  | 62.4% (active) |
| COC(=O)Nc1ccc(-c2nc(N3CCOCC3)c3cnn(C4CCN(C(=O)OC)CC4)c3n2)cc1 | 52.6 nM (active) |  |
| CC(C)n1c(C=C[C@H](O)C[C@H](O)CC(=O)O)c(-c2ccc(F)cc2)c2ccccc21 | 29600 nM (active) |  |
| C=C1[C@H](n2cnc3c(=O)[nH]c(N)nc32)C[C@H](O)[C@H]1CO | 1320 nM (active) |  |
| Cc1nc(NC(=O)N2CCC[C@@H]2C(N)=O)sc1-c1csc(C(C)(C)C)n1 | 1050 nM (active) |  |
